A selection: hits, their analogues and other compounds. The true share with any hit is near 14%.
Giardia FBPA inh – qHTS Assay for Inhibitors of Fructose-1,6-bisphosphate Aldolase from Giardia Lamblia | A8B2U2 | purified Giardia FBPA | Potency, µM (doses to about 59.6 µM), hits mostly inhibitors | 290,000 compounds, 0.71% hits | AID 2451, 2010; also: nearly all actives have a fitted effect of over 55% in size
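Giardia FBPA (40 nM reagent) was preincubated 10 min at RT with compound (up to 57.5 uM final), then substrate plus GAPDH/TPI/NAD/arsenate coupling system with diaphorase/resazurin was added; resorufin fluorescence (525/598 nm) was read after 20 min.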
Shiga inhibitor – A qHTS for Small Molecule Inhibitors of Shiga Toxin; inhibition, % at 38.7 µM; 290,000 compounds, 9.2% hits; Vero cells, Shiga toxin protein synthesis inhibition reporter; in the data active = inhibition mostly above about 28%, no sharp cut-off; inactive = mostly below about 43%
NS1 function inh – qHTS Assay for Inhibitors of Influenza NS1 Protein Function | 270,000 compounds, 0.4% hits | Potency, µM (titrated, usually from 46.1 µM); calls by dose curve; also: actives are rising curves; nearly all actives have a fitted effect of over 50% in size
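OD600 was taken as the measure of yeast growth restored by compound in an NS1-expressing S. cerevisiae strain. Cells had been washed out of glucose medium and diluted 1:100 into galactose -URA medium, pH 6.0.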
LmPK inhibitor – qHTS Assay for Inhibitors of Leishmania Mexicana Pyruvate Kinase (LmPK) | purified LmPK, Kinase-Glo ATP luminescence, 1 h | Potency, µM (titrated, usually from 57.5 µM), usual class: inhibitors | Q27686 | AID 1721, 2009 | 290,000 compounds, 0.37% hits
Target sequence (Q27686 whole entry, looked up): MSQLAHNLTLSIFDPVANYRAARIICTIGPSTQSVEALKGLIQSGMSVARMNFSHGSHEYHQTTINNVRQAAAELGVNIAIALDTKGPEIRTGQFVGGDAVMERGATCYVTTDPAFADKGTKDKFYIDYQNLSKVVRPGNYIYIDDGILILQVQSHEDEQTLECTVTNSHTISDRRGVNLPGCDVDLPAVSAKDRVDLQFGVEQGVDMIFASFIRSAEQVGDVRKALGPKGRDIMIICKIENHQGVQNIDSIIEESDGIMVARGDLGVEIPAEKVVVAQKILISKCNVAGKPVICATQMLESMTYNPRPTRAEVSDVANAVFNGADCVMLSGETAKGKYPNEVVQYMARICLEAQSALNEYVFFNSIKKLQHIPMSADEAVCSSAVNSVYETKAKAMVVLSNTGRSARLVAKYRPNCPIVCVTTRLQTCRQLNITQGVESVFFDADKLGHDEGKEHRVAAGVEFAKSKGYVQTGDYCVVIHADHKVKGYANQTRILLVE
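Purified LmPK (0.1 nM) converted ADP (0.1 mM) to ATP with PEP (0.5 mM) in imidazole buffer pH 7.2 with KCl and MgCl2, 1 h at room temperature. ATP was read by Kinase-Glo luminescence; data normalized to uninhibited and no-enzyme controls.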
Cycloheximide cs – Cycloheximide Counterscreen for Small Molecule Inhibitors of Shiga Toxin. cell reporter, cycloheximide protein synthesis inhibition counterscreen. max response, %. 300,000 compounds, 12% hits; in the data active = max response mostly above about 13%, no sharp cut-off; inactive = mostly below about 14%; also: read at 38.3 µM for the half of the compounds with a filed dose
Large screens that a line does not name were inactive. Unless noted, calls follow the shape of the dose curve; as a rule, active = well fitted curve in the direction sought with a large enough effect; inconclusive = small, poorly fitted or top-dose-only effect, or another doubt; inactive = no such curve, though single readings can be large; an effect the other way counts as inactive or inconclusive.

CCc1ccc(OCC(=O)Nc2ccncc2)c(Br)c1	Cycloheximide cs 30.1 (no result: Shiga inhibitor)
O=[N+]([O-])c1cc(/C=N/N/C(=N/c2ccccn2)c2ccccn2)ccc1O	Shiga inhibitor 123.1, Cycloheximide cs 34.2 (no result: NS1 function inh)
CCn1c(CNC(=O)c2ccccc2F)cc2ccccc21	Shiga inhibitor 142, Cycloheximide cs 24
O=C(Nc1ccncc1)C1CCN(S(=O)(=O)c2ccccc2C(F)(F)F)CC1	none (no result: Giardia FBPA inh)
COc1cccc(NC(=O)Nc2ccc(C)c(Cl)c2)c1	Shiga inhibitor 78, Cycloheximide cs 45
O=C(Nc1ccc(NC(=O)c2ccco2)cc1)c1ccc2c(c1)OCCO2	none (no result: NS1 function inh)
COc1ccc(C)cc1S(=O)(=O)Nc1cccc(-c2ccc(N3CCCCCC3)nn2)c1	Cycloheximide cs 20 (no result: Giardia FBPA inh)
O=C(COc1ccc2ccccc2c1Br)NC(=S)Nc1cccc(CO)c1	Shiga inhibitor 22.1, Cycloheximide cs 50.7
COc1cc(NC(=O)CSc2nc(C3CC3)nc3ccccc23)cc(OC)c1	none
N#CC12C(N)=NC3(OCCO3)C1(C#N)C1=C(CCC1)NC2c1ccccc1 (centres undefined)	Giardia FBPA inh inconclusive, Cycloheximide cs 16.8
CC(C)(C)NC(=O)NC(=O)CN1CCN(c2ccc(O)cc2)CC1	Giardia FBPA inh inconclusive, LmPK inhibitor 13µM (no result: NS1 function inh)
O=C(c1ccc2c(=O)n3c(nc2c1)CCCCC3)N1CCCCC1	Cycloheximide cs 21 (no result: Giardia FBPA inh)
CC(C)[C@@H](CC(=O)N[C@@H]1CCCC[C@H]1C(=O)N[C@H](CC(=O)N[C@@H](CCC(=O)O)CC(=O)O)Cc1c[nH]c2ccccc12)NC(=O)C[C@H](CO)NC(=O)[C@@H]1CNCC[C@H]1N	none (no result: Shiga inhibitor, NS1 function inh, LmPK inhibitor, Cycloheximide cs)
CC1(C)Cc2nc3sc(C(=O)NCCCO)c(N)c3cc2CS1	Cycloheximide cs 30.5
O=C(N/N=C/C(c1ccccc1)c1ccccc1)c1ccccc1F	Cycloheximide cs 49
O=C1CCCN1CCC(=O)N1CCCC(CO)(Cc2ccccc2)C1 (centres undefined)	Shiga inhibitor 74, Cycloheximide cs 55
COc1ccc(NC(=O)COc2nsnc2N2CCOCC2)c(OC)c1	none (no result: Giardia FBPA inh)
CCn1c(SCC(=O)Nc2ccc3c(c2)OCCO3)nnc1C1CC1	none
CC(=O)c1ccc(NC(=O)COc2ccccc2C(=O)Nc2ccccc2)cc1	Shiga inhibitor 49, Cycloheximide cs 13 (no result: Giardia FBPA inh)
Cc1c(Cl)cccc1Nc1nc(NCCO)c2ccccc2n1	Shiga inhibitor 45, Cycloheximide cs 16
c1ccc2c(c1)c1ccccc1n2Cn1c2ccccc2c2ccccc21	none (no result: Giardia FBPA inh, Shiga inhibitor, LmPK inhibitor, Cycloheximide cs)
COc1ccccc1C(=O)NNC(=S)Nc1ccccc1	none
COc1ccccc1/C=N/NC(=O)CC(=O)NCc1ccccc1	Giardia FBPA inh 18µM (no result: NS1 function inh)
O=c1c2ccccc2nnn1COc1cccc2ccccc12	Giardia FBPA inh inconclusive, Shiga inhibitor 143, Cycloheximide cs 45 (no result: NS1 function inh)
CCOc1ccc(CN2CCNC(=O)C2CC(=O)NCc2ccccn2)cc1 (centres undefined)	Cycloheximide cs 36.5
Cc1nc(Sc2ccccc2)c(C#N)cc1-c1ccccc1	Shiga inhibitor 50, Cycloheximide cs 28
CCCCCCCC1=CC2=CC(=O)C(C)(O)C(=O)C2=CN1CCCC (centres undefined)	none (no result: Shiga inhibitor, NS1 function inh, LmPK inhibitor, Cycloheximide cs)
COc1ccc(/C=C/c2ccc3c(Br)ccc(O)c3n2)cc1	Shiga inhibitor 93.9, Cycloheximide cs 38.8
Cc1ccc(NCC(=O)Nc2ccc(Br)cc2)cc1C	Cycloheximide cs 18
Cc1cccc(C)c1NC(=O)c1sc(Cl)nc1C	none
CC(=O)Nc1ccc(NC(=O)CSc2ccc(-c3ccco3)nn2)cc1	none
CN(C(=O)c1ccc(OCC=C(c2ccccc2)c2ccccc2)cc1)c1ccccc1I	none (no result: NS1 function inh, LmPK inhibitor)
CN(C)C(=O)CSc1cnc2ccccc2n1	none (no result: NS1 function inh)
COc1ccc(-c2ccc(C#N)c(SCC(=O)NCc3ccco3)n2)cc1OC	none
CCC1CCc2sc(C(=O)N3CCCN(C)CC3)cc2C1 (centres undefined)	Cycloheximide cs 23
Cc1ccc(NCc2nnc(SCC(=O)Nc3ccccc3)n2CC2CCCO2)c(C)c1 (centres undefined)	Cycloheximide cs 33
Cc1ncsc1C(=O)Nc1nc2c(s1)CC(C)CC2 (centres undefined)	Shiga inhibitor 82.3, Cycloheximide cs 26.9
CC(CCc1ccccc1)NC(=O)c1cc2sccc2n1C (centres undefined)	Cycloheximide cs 20.7
COc1cc(C(=O)Nc2nc3ccccc3[nH]2)cc(OC)c1OC	none
O=C(NCCNC(=O)c1ccco1)c1ccc(Cl)c(Cl)c1	none
COc1ccc(C(=O)Cc2ccc3c(c2)OCO3)c(O)c1	Shiga inhibitor active, NS1 function inh inconclusive, Cycloheximide cs 101.1
O=C(O)C1C2CCC(C2)C1C(=O)Nc1nc2ccccc2s1 (centres undefined)	none
COc1cccc(C(=O)Nc2ccc3ccccc3c2)c1	Cycloheximide cs 40 (no result: Shiga inhibitor)
O=C(NCc1ccccc1)C(=O)Nc1nc(C23CC4CC(CC(C4)C2)C3)cs1	none
CC(C)C[C@H](NC(=O)[C@H](CO)NC(=O)[C@H](C)NC(=O)[C@H](CCCN=C(N)N)NC(=O)[C@H](CCCN=C(N)N)NC(=O)[C@@H](N)CC(C)C)C(=O)NCC(=O)O	none (no result: NS1 function inh, LmPK inhibitor)
O=C(O)c1ccc(OCc2cn3ccccc3n2)cc1	Shiga inhibitor 26, Cycloheximide cs 29
COc1ccccc1CNc1ccnc(-c2ccccc2OC)n1	none (no result: Shiga inhibitor, NS1 function inh, LmPK inhibitor, Cycloheximide cs)
Nc1ccc2nc(-c3cccnc3)[nH]c2c1	Cycloheximide cs 15
Nc1c(C(=O)Nc2cccc(C(=O)O)c2)sc2nc3c(cc12)CCCC3	Cycloheximide cs 18
O=S(=O)(Cc1nnnn1-c1ccccc1)c1ccc(F)cc1	none (no result: Giardia FBPA inh)
COC(=O)/C=C1\NCCNC1=O	none
CN1CCNC(=O)C1CC(=O)NCCc1ccccc1F (centres undefined)	none
O=C1[C@@H]2[C@@H]3C[C@@H]([C@H]4ON=C(c5ccc(Cl)cc5Cl)[C@@H]34)[C@@H]2C(=O)N1C1CCCCC1	Cycloheximide cs 31
CCCc1cc(=O)[nH]c(SCCc2ccccc2)n1	Cycloheximide cs 12
O=C(CN1CCN(c2ccccn2)CC1)Nc1cc(F)ccc1F	none
